Source: PubChem BioAssay
D2 ag-1 – activates the human D2 dopamine receptor | P14416 | DiscoveRx PathHunter D2 beta-arrestin, luminescence, 90 min; 100% = 57 uM dopamine signal | activation, % (test concentration not listed) | hit rate 0.084% among 360,000 | AID 624465; in the data active means activation above about 40%; inconclusive means between about 15% and that limit
Target sequence (P14416 whole entry, looked up): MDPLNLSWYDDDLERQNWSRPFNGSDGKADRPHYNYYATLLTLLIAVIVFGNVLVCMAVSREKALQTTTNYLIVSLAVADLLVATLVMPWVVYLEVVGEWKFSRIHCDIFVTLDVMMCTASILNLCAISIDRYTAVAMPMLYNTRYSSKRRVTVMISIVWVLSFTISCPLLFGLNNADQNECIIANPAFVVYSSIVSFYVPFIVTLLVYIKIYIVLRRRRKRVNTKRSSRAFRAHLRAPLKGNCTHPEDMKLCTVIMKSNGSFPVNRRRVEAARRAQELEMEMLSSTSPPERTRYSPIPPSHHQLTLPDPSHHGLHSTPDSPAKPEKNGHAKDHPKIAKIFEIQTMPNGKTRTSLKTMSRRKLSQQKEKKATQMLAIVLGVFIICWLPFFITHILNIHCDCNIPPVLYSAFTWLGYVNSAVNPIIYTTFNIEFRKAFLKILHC
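Agonist mode: compounds alone added to overnight-plated D2 PathHunter cells for 90 min at 37 C, with 57 uM final dopamine (EC100) defining full response. Beta-arrestin recruitment detected by chemiluminescent reagent, read after 1 h at ambient temperature.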
D2 ag-2 – agonists of human D2 dopamine receptor; HEK293 T-REx D2 cells, calcium flux agonist mode; AID 485358; activation, % at 2 µM; hit rate 0.53% among 340,000; P14416;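 active means activation over 3 SD above normal in the single-dose calcium agonist read, cut at about 30% in these data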; further: 0% is about no effect
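HEK293 Trex D2 cells, tetracycline-induced, o/n 30 C 5% CO2; no-wash Ca dye, RT 30–90 min; 10-cycle baseline, 23 nl cpd added, kinetic Ca read 180 s; agonist hits = positive Ca response.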
D2 antag – antagonizes the human D2 dopamine receptor | P14416 | HEK293 TREx D2 cells, calcium flux, dopamine EC80 | inhibition, % at 10 µM | hit rate 2% among 340,000 | AID 485344; in the data active means inhibition above about 30%; inactive means below that, where a call was filed; further: 0% is about no effect
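Antagonism is scored as inhibition of an EC80 dopamine-evoked calcium signal in a force-coupled, tetracycline-inducible HEK293 T-REx D2 line, with compound present 180 s before agonist.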
D2 PAM-1 – positively modulates the human D2 dopamine receptor allosterically; HEK293 T-REx D2, calcium flux, EC20 dopamine potentiation; potentiation, % at 10 µM; hit rate 0.34% among 340,000; AID 485347;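 active means potentiation over 3 SD above the plate norm, cut at about 30% in these data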; further: 0% is about no effect
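Calcium flux readout, no-wash dye, 1 read/s. Inducible HEK293 Trex D2 line, overnight 30 C. Compound alone 180 s (agonist flags), then EC20 dopamine, another 180 s to score potentiation.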
D2 PAM-2 – positive allosteric modulators of human D2 dopamine receptor. P14416. DiscoveRx D2 beta-arrestin cells, luminescence, 90 min; 100% = 57 uM dopamine signal. potentiation, % (no concentration beside the values). hit rate 0.23% among 360,000; in the data active means potentiation above about 50%; inconclusive means mostly about 30% to 49%
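D2 cells co-treated with compound plus 50 nM dopamine (EC20) for 90 min at 37 deg C to detect potentiation. Beta-arrestin recruitment was read as enzyme-fragment luminescence after 1 h at ambient temperature. Full response was set by 57 uM dopamine.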
* = called active by the depositor; ? = inconclusive; . = no result shown; ! = not active in a repeat. Sampled rows, rich in hits. Any-hit rate of the full collection: about 2.4%.

SMILES | D2 ag-1 | D2 ag-2 | D2 antag | D2 PAM-1 | D2 PAM-2
COC(=O)c1ccc(CN2CCCC(CO)(Cc3ccccc3F)C2)cc1 (centres undefined) | -1 | -2 | 84* | -20 | -1
CCNC(=O)C1(C)CCCN(Cc2ccccc2-c2ccccc2)C1 (centres undefined) | -2 | . | . | . | -6
COc1cccc(/C=C2\N=C(C3CCCCC3)OC2=O)c1OC | 0 | 0 | 2 | 45* | -4
CCOc1ccc(C(=O)NCC(c2cccs2)N(C)C)cc1OCC (centres undefined) | -2 | -1 | 51* | -28 | -26
COc1cccc(C2CC(=O)Nc3cc(OC)c(OC)cc32)c1 (centres undefined) | 3 | 0 | 27 | 6 | 4
COc1cccc(N(C(C)=O)c2nc(C)cc(C)c2C#N)c1 | -1 | 1 | 36* | . | -2
O=C(COc1ccc(S(=O)(=O)N2CCCCC2)cc1)N1CCCC1 | -2 | 0 | 31* | -9 | -2
CC(=O)c1ccc(NC(=O)COC(=O)CCN2C(=O)c3cccc([N+](=O)[O-])c3C2=O)cc1 | -2 | 0 | -5 | -2 | -10
CCn1c(CNC(=O)c2ccc(OC)cc2)nnc1SCC(=O)Nc1cccc(C)c1 | . | -1 | . | -1 | .
CCOc1ccc(NS(=O)(=O)c2ccc3c4c(cccc24)C(=O)N3)cc1 | . | 5 | . | -1 | .
Cc1ccc(CN2CCC(C(=O)NCCC(C)C)CC2)o1 | -2 | 0 | 30* | -4 | -30
Cc1ccc2c(c1)c(=O)c(Br)c(C)n2Cc1ccccc1 | -5 | 0 | 56* | -5 | -18
CS(=O)(=O)c1ccc(Oc2ccc(-c3nnco3)cc2)c([N+](=O)[O-])c1 | 2 | 2 | -2 | 41* | 7
CC(C)CNC(=S)Nc1ccccc1F | -3 | -1 | -3 | 34* | -11
CCc1ccc(S(=O)(=O)N2CCCC(N3CCN(c4ccc(OC)cc4)CC3)C2)cc1 (centres undefined) | -5 | 0 | -21 | -3 | -26
COc1cccc(C(=O)NNS(=O)(=O)c2ccccc2)c1 | -2 | . | . | . | -5
CSc1nc2ccccc2c(=O)n1C1CCCCC1 | 0 | 0 | 17 | 5 | 1
OC(COc1ccc2c(c1)CCC2)CN1CCN(c2ccccc2F)CC1 (centres undefined) | 15 | 1 | -21 | 8 | -30
Cc1cc2ncn(C3CC(=O)N(Cc4ccccc4)C3=O)c2cc1C (centres undefined) | 3 | 0 | -15 | 39* | 11
Cc1ccc(C)c(N2CCN(C(=O)C3CCC(CNS(=O)(=O)c4ccc(Br)s4)CC3)CC2)c1 (centres undefined) | . | . | . | 1 | .
CCC(Sc1nnc2c(n1)[nH]c1ccccc12)C(=O)Nc1ccccc1OC (centres undefined) | . | -2 | . | 13 | .
CCCCNC(=O)[C@@](CC)(ONc1ccccc1C(F)(F)F)c1cccc2ccccc12 | -5 | 0 | 6 | -2 | -14
Cc1ccc(-c2nc3c4ccccc4ccn3c2Cc2ccsc2)cc1 | -8 | . | . | . | -11
CCC(C)Sc1oc(-c2ccco2)nc1S(=O)(=O)c1ccc(C)cc1 (centres undefined) | . | 0 | . | -2 | .
O=S(=O)([O-])CCC[n+]1c(/C=C\Nc2ccccc2)oc2ccc(-c3ccccc3)cc21 | . | 52* | -3 | 11 | .
SMILES | D2 ag-1 | D2 ag-2 | D2 antag | D2 PAM-1 | D2 PAM-2
Fc1cccc(Cl)c1Cn1c(-c2cccs2)nc2ccccc21 | . | 1 | . | -4 | .
CCOc1ccc(CCNC(=O)CSCC(=O)Nc2ccc(OC)cc2)cc1OCC | -1 | -1 | 31* | 8 | 1
COc1ccc(NC(=O)C2(c3ccc(NC(=O)c4ccc(C)cc4)cc3)CCCC2)cc1 | 0 | 0 | 34* | -4 | 8
c1ccc(-c2ccccc2OCCN2CCCC2)cc1 | 5 | 0 | 82* | -22 | -25
CC(C)c1ccccc1-n1cc[nH]c1=S | -3 | 2 | -16 | 5 | -11
CCCCCC(=O)N1C[C@H](O)[C@@H](n2cc(-c3ccc(F)cc3)nn2)C[C@@H]1c1ccc(OC)cc1 | -7 | . | . | . | -4
CCOC(=O)C1CCCN(CCCc2ccccc2)C1 (centres undefined) | -3 | 1 | 70*! | -22 | -11
CCc1ccccc1NC(=O)NC1CCCCC1 | -2 | . | . | . | -28
N/C(Cc1ccc([N+](=O)[O-])cc1)=N\OC(=O)Cc1ccccc1 | 15 | -1 | 11 | 9 | -1
COC(=O)CS(=O)(=O)c1ccsc1C(=O)Nc1ccc(F)cc1 | 3 | 0 | 38* | 7 | -8
Cc1ccc(SCC(=O)NC(C)(C)C)cc1 | 0 | 0 | 37* | 1 | -3
COc1cccc(OCC(O)CN2CCOCC2)c1 (centres undefined) | 2 | -1 | 1 | 11 | -21
Cc1ccccc1C(c1c(C)n(C)n(-c2ccccc2)c1=O)c1c(C)n(C)n(-c2ccccc2)c1=O | . | 1 | . | -6 | .
c1ccc(CN2CCC3CC2c2cc(N4CCOCC4)ccc23)cc1 (centres undefined) | 0 | . | . | . | .
COc1ccccc1N1CCN(C2CCCN(C(=O)c3ccoc3C)C2)CC1 (centres undefined) | -3 | 0 | 31* | -16 | -47
Cn1nc(C(F)(F)F)c2cc(C(=O)Nc3ccc(Cl)cc3)sc21 | 2 | 1 | 64* | -25 | -37
O=C(NCC(c1ccc(F)cc1)N1CCOCC1)c1nn(-c2ccccc2)c(=O)c2ccccc12 (centres undefined) | -5 | 0 | 70* | -33 | -2
O=C1C(Cl)=C(NCc2cccnc2)C(=O)c2ccccc21 | ? | 0 | 34* | 7 | 7
CCC(=O)Nc1cccc(NC(=O)CSc2nnc(C3CC3)n2C)c1 | -2 | 0 | 31* | 0 | 2
Cc1ccccc1C(=O)N(Cc1nc(-c2ccc(Cl)cc2)no1)C(C)C | . | 1 | . | -7 | .
CN(C)C(=O)c1c(NC(=O)c2ccco2)sc2c1CCCCC2 | -1 | 0 | 35* | 34* | 20
CC(C)(C)c1ccc(-c2noc(CCC(=O)Nc3cccnc3)n2)cc1 | 5 | 2 | 36* | -1 | -1
Cc1c(Cl)c(C(=O)Nc2nc3ccccc3n2CCN2CCCCC2)nn1C | . | -1 | -15 | 35* | .
c1ccc2c(c1)OCC(CNCC1COc3ccccc3O1)O2 (centres undefined) | 1 | 37* | 64* | -28 | -10
O=C(NC1CC1)c1ccccc1 | -2 | . | . | . | -5
CS(=O)(=O)N1CCN(c2cnn(-c3ccccc3)c(=O)c2Cl)CC1 | 1 | 0 | 8 | 14 | -2
COc1cc2c(cc1OC)-c1cc(Nc3ccc4c(c3)OCCO4)nc(=O)n1CC2 | 0 | -1 | -3 | 57* | 2
NC(=S)NNC(=O)C12CC3CC(CC(C3)C1)C2 | -1 | 62* | 44* | -13 | -3
